# PubChem BioAssay (EPA / NIEHS)
# Active and inactive are the calls of the source. Rule for the calls: active = hit-call score of the fitted dose curve at least 0.9, where 1 is the maximum; inactive = score below 0.9.
# Assay: ATG_AP_1_CIS: Attagene CIS-FACTORIAL HepG2 Assay for human Activator Protein 1 (AP-1) (AID 2282931)
# Details: HepG2 Attagene cis-factorial AP-1 reporter mRNA; actives raise or lower the signal
# Procedure: ATG_CIS is a cell-based, multiplexed-readout assay that uses HepG2, a human liver cell line, with measurements taken at 24 hours after chemical dosing in a 24-well plate.ATG_AP_1_CIS is one of 52 assay component(s) measured or calculated from the ATG_CIS assay. It is designed to make measurements of mRNA induction, a form of inducible reporter, as detected with fluorescence intensity signals by Reverse transcription polymerase chain reaction (RT-PCR) and Capillary electrophoresis technology.Data from the assay component ATG_AP_1_CIS was analyzed into 1 assay endpoint. This assay endpoint, ATG_AP_1_CIS, was analyzed with bidirectional fitting relative to DMSO as the negative control and baseline of activity. Using a type of inducible reporter, measures of mRNA for gain or loss-of-signal activity can be used to understand the reporter gene at the transcription factor-level as they relate to the gene FOS and JUN. Furthermore, this assay endpoint can be referred to as a primary readout, because this assay has produced multiple assay endpoints where this one serves a reporter gene function. To generalize the intended target to other relatable targets, this assay endpoint is annotated to the dna binding intended target family, where the subfamily is basic leucine zipper.
# Human liver HepG2 cells are transiently transfected with multiple reporter transcription units (MRTUs) in 6-well plates using FuGene 6 reagent (Roche; 3 ml FuGene/1 mg DNA). The MRTU constructs are regulated by a cis-regulating element (promoter). […] A major difference between the CIS and TRANS system is that in CIS activities of endogenous TFs are measured, whereas the TRANS assay evaluates changes in activities of exogenous, chimeric NR-Gal4 proteins. […] At the end of 24 hour incubation, total RNA was isolated using TriZol reagent (Invitrogen). The isolated RNA is then reverse-transcribed using oligo(dT) primer and Mo-MLV reverse transcriptase (Invitrogen) with DNAse I (Ambion) treatment for 30 min. The one-tenth of the produced cDNA was amplified by PCR using Taq DNA polymerase (Invitrogen) and two reporter sequence-specific primers. The PCR products were fluorescently labeled by primer extension with 6-arboxyfluorescein (6-FAM) 5'-labeled reporter sequence-specific primer (2 min at 95 C, 20 s at 68 C and 10 min at 72 C) and these products were digested with 5U of HpaI (New England Biolabs) for 2h at 37 C. The fragments were purified using Qiaquick PCR columns (Qiagen), analyzed on an ABI 3130xL genetic analyzer (Applied Biosystems) with peak positions identified by using a set of X-rhodamine (ROX)-labeled MapMarker1000 molecular weight standards (BioVentures). The raw capillary electrophoresis data was processed using Attagraph software (Attagene).
Compound,AC50,outcome
CC(C)N(C(=O)CCl)c1ccccc1,11.6 µM (active),
CC(C)(c1ccccc1)c1cc(-n2nc3ccccc3n2)c(O)c(C(C)(C)c2ccccc2)c1,,inactive
C[As+](C)(C)CC(=O)[O-],,inactive
CC1(C)[C@H](/C=C2\CCSC2=O)[C@@H]1C(=O)OCc1coc(Cc2ccccc2)c1,144 µM (active),
O=C(Cl)OCCOCCOC(=O)Cl,,inactive
CCCCCCCCBr,,inactive
OCCCCO,,inactive
CC[N+](CC)(CC)CC,,inactive
O=S(=O)(c1ccc(Cl)cc1)c1cc(Cl)c(Cl)cc1Cl,,inactive
CCCCCCCCCCCCCl,,inactive
O=C/C(Cl)=C(/Cl)C(=O)O,,inactive
O=C(NC(=O)c1c(F)cccc1F)Nc1cc(Cl)c(F)c(Cl)c1F,,inactive
c1cc[c]([Sb]([c]2ccccc2)[c]2ccccc2)cc1,68.5 µM (active),
O=C(Cc1ccccc1)OCCc1ccccc1,,inactive
Cc1cc(-c2cc(C)c(N)c(C)c2)cc(C)c1N,,inactive
Fc1cccc(Cl)c1CCl,,inactive
CCCCN(CCCC)C(=S)[S-].CCCCN(CCCC)C(=S)[S-].[Ni+2],,inactive
ClCc1ccccc1Cl,,inactive
CCCSP(=S)(OCC)Oc1ccc(Cl)cc1Cl (stereo not given),31.7 µM (active),
CCOc1ccc(N)cc1,,inactive

Compound,AC50,outcome
Clc1cc(C(Cl)(Cl)Cl)cnc1Cl,12.6 µM (active),
O=C(CCl)Nc1ccccc1,,inactive
[F][Sn]([c]1ccccc1)([c]1ccccc1)[c]1ccccc1,,inactive
OC[C@@H](O)[C@H]1O[C@@H]2O[C@H](C(Cl)(Cl)Cl)O[C@@H]2[C@H]1O,,inactive
CN(N=O)c1ccc([N+](=O)[O-])cc1,,inactive
O=C(CBr)c1ccc(O)cc1,,inactive
Nc1nc(N)nc(Cl)n1,,inactive
OC[P+](CO)(CO)CO,,inactive
c1ccc2c(c1)Oc1ccccc1O2,,inactive
CCOc1cc(C=O)ccc1O,,inactive
BrCc1ccc(Br)cc1,,inactive
O=S(=O)(Oc1ccc(Cl)cc1)c1ccc(Cl)cc1,32.6 µM (active),
Clc1cccc(Cl)c1Cl,,inactive
C=CC(F)(C(F)(F)F)C(F)(F)C(F)(F)F (stereo not given),,inactive
CCN(N=O)C(N)=O,,inactive
CCOP(=O)(OCC)SCCSCC,,inactive
O=[N+]([O-])c1ccccc1O,,inactive
O=C1C=CC(=O)c2ccccc21,,inactive
COC(F)(C(F)(F)C(F)(F)F)C(F)(C(F)(F)F)C(F)(F)F (stereo not given),,inactive
CNC(=O)O/N=C/C(C)(C)S(C)(=O)=O,,inactive
